DRD3 antagonist: D3 dopamine receptor (human) antagonism; D3R cells, DiscoveRx beta-arrestin luminescence, antagonist mode; active compounds read low; max response, negative = inhibition, %; 360,000 tested, 2.5% active; P35462; AID 652054; in the data active means max response below about -50%; inconclusive means no clear call, values can overlap the other calls; further: on the % scale 0 is the no-effect control and ±100 the full control effect
Target sequence (P35462 whole entry, looked up): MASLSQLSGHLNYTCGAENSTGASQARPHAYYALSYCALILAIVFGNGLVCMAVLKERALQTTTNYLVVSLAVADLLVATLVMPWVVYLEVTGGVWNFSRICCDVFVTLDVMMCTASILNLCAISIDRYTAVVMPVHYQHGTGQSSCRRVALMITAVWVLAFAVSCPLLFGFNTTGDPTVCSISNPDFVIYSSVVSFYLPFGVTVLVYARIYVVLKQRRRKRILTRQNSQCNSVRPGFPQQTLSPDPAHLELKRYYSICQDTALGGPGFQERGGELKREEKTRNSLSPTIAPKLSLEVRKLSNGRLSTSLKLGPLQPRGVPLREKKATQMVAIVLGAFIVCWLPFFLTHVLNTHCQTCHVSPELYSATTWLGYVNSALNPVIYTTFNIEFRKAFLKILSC
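Cells plated overnight at 1500 cells/well, then exposed to library compounds with dopamine controls for 90 minutes at 37 degrees C. DiscoveRx reagent added for 30–60 minutes at room temperature; luminescence read, quantitative HTS format.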
DRD3 agonist: D3 dopamine receptor (human) agonism; max activation, %; AID 652048; D3R DiscoveRx beta-arrestin cells, luminescence, 90 min; P35462; 410,000 tested, 0.58% active; in the data active means max activation above about 30%; further: 0% is about no effect
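Cells at 1500/well, incubated overnight, then treated with pinned compounds (dopamine as control) for 90 min at 37 degrees C. DiscoveRx reagent added for 30 - 60 minutes at room temperature; luminescence read.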
IL1B secr inh: blocks inflammasome-driven IL-1 beta release; activity change, % at 57.5 µM; 360,000 tested, 4.7% active; THP-1 LPS/ATP IL-1B secretion, AlphaLISA, 16 h; active compounds read low; in the data active means activity change below about -50%; inconclusive means mostly about -30% to -49%; further: on the % scale 0 is the no-effect control and ±100 the full control effect
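THP-1 cells pretreated 1 hr with compounds (up to 57.5 uM final), then stimulated with LPS (250 ng/mL final) plus ATP (1.25 mM final); secreted IL-1B measured by AlphaLISA after 16 hr, decreased signal indicating inhibition.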
DT40 TDP1 no CPT: qHTS for Inhibitors of human tyrosyl-DNA phosphodiesterase 1 (TDP1): qHTS in cells in absence of CPT. DT40 Tdp1-/- hTDP1 cells, no CPT, ATP luminescence, 48 h. Potency, µM (doses to about 46.2 µM), for inactives: at the highest dose activity change, negative = growth inhibition, actives largely listed as inhibitors. 420,000 tested, 15% active; further: potency means the concentration at half of the fitted maximal effect; on the % scale 0 is the no-effect control and ±100 the full control effect; nearly all actives have a fitted effect of over 55% in size
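Camptothecin absent (DMSO only). Human TDP1-complemented DT40 knockout cells, 400 cells/well, 37 °C for minimum 48 hr; ATP measured via CellTiter-Glo, 30 min dark incubation, luminescence.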
ClpP mod: qHTS Assay for Activators of ClpP; ATP-dependent Clp protease proteolytic subunit (Bacillus subtilis (strain 168)), P80244; purified B. subtilis ClpP, FRET peptide cleavage, 20 min; Potency, µM (highest dose often 57.5 µM), inactives show at the highest dose activity change, negative = active; 340,000 tested, 1.9% active; active means well fitted falling curve with a large enough effect; inconclusive means small, poorly fitted or top-dose-only effect; inactive means no such curve, though single readings can be large or run the other way; further: potency means the concentration at half of the fitted maximal effect; the source files actives as falling curves though it sought activators and does not explain the sign; nearly all actives have a fitted effect of over 65% in size
Target sequence (P80244 whole entry, looked up): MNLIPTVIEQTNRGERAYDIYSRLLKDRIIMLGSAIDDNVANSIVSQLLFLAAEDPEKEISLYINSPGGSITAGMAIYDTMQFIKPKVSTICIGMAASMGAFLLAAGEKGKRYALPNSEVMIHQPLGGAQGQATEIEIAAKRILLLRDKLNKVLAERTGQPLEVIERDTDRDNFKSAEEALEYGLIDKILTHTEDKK
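FRET quenching reversal measured ClpP activation: 10 microg/mL B. subtilis ClpP at pH 8 with the FRET-FV decapeptide, read at 430 nm after 320 nm excitation. The 20-min minus 0-min signal was scaled between DMSO/no-enzyme wells and ADEP (5.8 microM final).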
TDP1 cell CPT: DT40-hTDP1 cell growth loss with CPT; chicken DT40 Tdp1-/-;hTDP1 cells + 20 nM CPT, ATP luminescence, 48 h; Potency, µM (highest dose often 46.2 µM), without a hit: at the top dose activity change, negative = growth inhibition, actives largely listed as inhibitors; 420,000 tested, 12% active; further: potency means the concentration at half of the fitted maximal effect; on the % scale 0 is the no-effect control and ±100 the full control effect; nearly all actives have a fitted effect of over 55% in size
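Chicken DT40 Tdp1-/- cells complemented with human TDP1, 400 cells/well, exposed to compounds plus 20 nM camptothecin for at least 48 h at 37 C; viability read as ATP content by CellTiter-Glo luminescence.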
* = called active by the depositor; i = inactive; ? = inconclusive; nt = no result given; ! = not confirmed by another sample. Compounds with a hit are over-represented: about 21% of the library has one in this group of screens. Unless noted, the call rests on the fitted dose curve; in most records, active means well fitted inhibition curve with a large enough effect; inconclusive means small, poorly fitted or top-dose-only effect; inactive means flat fitted curve, though single readings scatter.

SMILES	DRD3 antagonist	DRD3 agonist	IL1B secr inh	DT40 TDP1 no CPT	ClpP mod	TDP1 cell CPT
COc1ccccc1/C=C/c1nc(C#N)c(NCCc2ccccc2)o1	nt	10	nt	16µM*	4%	?
CC(=O)C1=C(c2ccc(Br)cc2)N(C(C)=O)n2c(nnc2C2CCCCC2)S1	nt	8	nt	?	-1%	5%
CN(C)CCCNC(=S)NCCNc1nc2cc3c(cc2cc1C#N)OCO3	-18	4	-3	-2%	4%	17%
Cc1ccc(S(=O)(=O)NC(=O)C2(C)CCN2C(=O)Cc2cc(F)ccc2F)nc1 (stereo not drawn)	-10	0	12	6%	3%	-3%
O=C(CN1CCN(Cc2ccc(F)cc2)C1=O)NCc1ccc(F)cc1	nt	-11	nt	-14%	1%	-27%
COc1ccc(-n2c(Cc3cccn3C)nnc2SCC(=O)Nc2cccc(F)c2)cc1	-16	-10	?	26µM*	4%	23µM*
COc1ccc(-c2csc3ncnc(Oc4cccc5ccc(C)nc45)c23)cc1	9	6	-9	?	-8%	16µM*
O=C1c2cccc3cccc(c23)C(=O)N1CC1CCN(CC(O)COCc2ccc3c(c2)OCO3)CC1 (stereo not drawn)	-26	-2	-81*	?	28µM*	?
O=c1ccc(S(=O)(=O)N2CCCC2)cn1Cc1ccc(Cl)cc1Cl	12	6	-4	12µM*	-1%	21µM*
O=C(/C=C/c1cn(-c2ccccc2)nc1-c1cccnc1)N1CCCCC1	23	3	-20	18µM*	-1%	?
CN(C)c1ccc(N/C=C/C(=O)c2ccco2)cc1	?	-1	?	?	1%	21µM*
Cc1ccc2cccc(Oc3ncnc4scc(-c5ccccc5)c34)c2n1	-7	-5	0	?	1%	?
Cc1c(-c2nc(N)nc(Nc3ccccc3)n2)oc2ccccc12	38	3	?	16µM*	-3%	?
COc1ccc(C2CC(=O)c3c([nH]c(C(=O)OC(C)C)c3C)C2)cc1OC (stereo not drawn)	47	7	11	21µM*	1%	23µM*
CCc1ccc(OCC2c3cc(OC)c(OC)cc3CCN2C(=O)Cc2ccc(OC)c(OC)c2)cc1 (stereo not drawn)	nt	6	nt	?	-1%	?
CCOc1cc(CNc2ccc3cn[nH]c3c2)ccc1OC	-10	-6	-19	21µM*	-23%	?
Cc1ccc(C(=O)/C=C/c2ccc(-c3ccc(C)cc3)o2)cc1	-13	-2	-14	5.2µM*	1%	5.2µM*
O=C(CSc1nc2ccccc2n1Cc1cccc(C(F)(F)F)c1)NCc1ccccc1	nt	-4	nt	?	3%	18µM*
Clc1ccc(Cn2c(/C=C/c3ccco3)nc3ccccc32)cc1	-12	3	-94*	?	35µM*	?
CN1CCN(C(=S)c2cn(Cc3ccc(Br)cc3)c3ccccc23)CC1	-88*	-8	-11	?	-3%	21µM*
Oc1ccc(C2=NNC(c3ccc(O)cc3)=NN2)cc1	5	-14	6	-1%	-6%	-3%
O=C1N(Cc2ccccc2)c2ccc(Cl)cc2C12OCCO2	0	-2	-8	-4%	nt	-8%
CN(C(=O)c1cccc(NC(=O)Cc2cccc(NC(=O)C3CCCN(C(=O)C4CCCC4)C3)c2)c1)C1CC1 (stereo not drawn)	0	-7	-8	?	-1%	-24%
O=C(Nc1ccccc1N1CCCCC1)c1ccc(F)c(S(=O)(=O)N2CCOCC2)c1	41	10	21	21µM*	nt	16µM*
O=C1CC(c2cc(F)ccc2F)c2cc3c(cc2N1)CCC3 (stereo not drawn)	-13	-22	57	3.7µM*	nt	2.6µM*
SMILES	DRD3 antagonist	DRD3 agonist	IL1B secr inh	DT40 TDP1 no CPT	ClpP mod	TDP1 cell CPT
CN1CCN(C(=O)/C(=C\c2ccccc2)c2ccccc2)CC1	-55*	3	-1	-27%	-3%	-19%
CC1(C(=O)NS(=O)(=O)c2cccs2)CCN1C(=O)C1CC1 (stereo not drawn)	4	-4	14	-13%	2%	-3%
CC1CC(CC(=O)Nc2nc(-c3ccccc3)cs2)C(=O)O1 (stereo not drawn)	15	1	-10	?	0%	1%
O=C(NNC(=O)C1CCCCC1)C(=O)NC1CCCCC1	?	-5	-6	-8%	1%	-10%
Cc1ccc(NC(=O)CSc2nnc(COc3ccccc3F)n2N)cc1S(=O)(=O)N1CCOCC1	-12	3	0	?	1%	?
C[C@H](CO)N1C[C@H](C)[C@@H](CN(C)Cc2ccc(C(=O)O)cc2)Oc2c(NS(=O)(=O)c3ccc(F)cc3)cccc2C1=O	-25	-10	-6	-7%	0%	10%
O=C(NCc1ccco1)C(C(=O)c1ccccc1)n1ccccc1=O (stereo not drawn)	3	-1	-1	?	-2%	0%
Cc1ccccc1OC1C(=O)N(CC2CCCO2)C1c1ccc2c(c1)OCO2 (stereo not drawn)	46	1	1	13µM*	1%	15µM*
COc1ccc(-c2cc(-c3ccc(F)cc3)nc3c2COc2ccc(F)cc2-3)cc1	nt	-9	nt	?	-12%	?
COc1ccccc1NC(=O)C(C)N1CCN(C/C=C/c2ccccc2)CC1 (stereo not drawn)	-29	-10	-16	?	0%	?
CC(=O)N1CCCc2cc(S(=O)(=O)N3CCCC3)ccc21	14	0	26	6%	-1%	3%
CCc1ccc(NC(=O)c2ccc(F)c(S(=O)(=O)N3CCN(c4ccc(OC)cc4)CC3)c2)cc1	nt	15	nt	?	-1%	?
CN(C)C/C=C/C(O)(c1ccccc1)c1ccccc1	-8	-3	-20	-1%	nt	16%
CC1(C)Cc2c(cnn2-c2cccc(F)c2)C(NC(=O)CCN2CCCC2=O)C1 (stereo not drawn)	21	-3	i	-17%	-2%	-30%
CCN=C1S/C(=C\c2cc(Br)c(O)c(OC)c2)C(=O)N1CC	1	9	-21	0%	1%	-26%
CC(=O)Nc1cc(-c2ccc(N3CCN(C)CC3)cc2)cn2c(-c3ccc(S(C)(=O)=O)cc3)cnc12	3	5	-24	21µM*	-24%	15µM*
O=c1cc(C(F)(F)F)[nH]c(=S)n1-c1ccccc1	4	3	-3	0%	-1%	2%
COC(=O)c1ccc(C(=O)OC)c(NC(=S)N2CCN(c3cccc(Cl)c3)CC2)c1	-25	2	0	?	2%	-22%
NNC(=O)c1[nH]c2ccc([N+](=O)[O-])cc2c1-c1ccccc1	-14	-7	26	23µM*	-2%	21µM*
COc1ccc(NC(=O)CN2CCN(CC(=O)Nc3ccccc3Cl)CC2)c(OC)c1	27	30*	0	18µM*	1%	18µM*

Assay outcomes: PubChem, National Center for Advancing Translational Sciences (NCATS)
